Results published in PMC5540273 (PLoS ONE, 2017).

Experiments:
Settings in all cases: concentration: 1 μM, replicates: in singlicate; n = 1
CAMK1 = system: CAMK1
CAMK2A = system: CAMK2A
CAMK2B = system: CAMK2B
CAMK2D = system: CAMK2D
CAMK2G = system: CAMK2G
CAMK4 = system: CAMK4
CAMKK1 = system: CAMKK1
CAMKK2 = system: CAMKK2
CASK = system: CASK
CDC2L1 = system: T1, CDC2L1
T1 construct: gene CDK11B
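Note: KINOMEscan kinase panel screen.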

| Compound | %Inh (CAMK1) [%] | %Inh (CAMK2A) [%] | %Inh (CAMK2B) [%] | %Inh (CAMK2D) [%] | %Inh (CAMK2G) [%] | %Inh (CAMK4) [%] | %Inh (CAMKK1) [%] | %Inh (CAMKK2) [%] | %Inh (CASK) [%] | %Inh (CDC2L1) [%] |
| --- | --- | --- | --- | --- | --- | --- | --- | --- | --- | --- |
| FC(F)(F)c1ccc(/C=C/c2cncnc2Nc2ccc3[nH]c(Cc4ccccc4)nc3c2)cc1 [GW709199] | 0 | 34 | 36 | 3 | 8 | 0 | 19 | 0 | 10 | 0 |
| CN1CCN(Cc2cccc(-c3ccc4c(Nc5ccc(Oc6ccccc6)cc5)ccnc4c3)c2)CC1 [GW578342] | 27 | 1 | 0 | 5 | 10 | 0 | 0 | 0 | 1 | 0 |
| Cn1cc(-c2[nH]c3cc(NC(=O)[C@H](N)C4CCCCC4)cc4c3c2C=NNC4=O)cn1 | 49 | 68 | 15 | 76 | 73 | 0 | 60 | 56 | 6 | 2 |
| Cn1cc(-c2ccc3c(c2)CCN3C(=O)Cc2cccc(F)c2)c2c(N)ncnc21 [GSK2603358] | 79 | 0 | 0 | 16 | 34 | 0 | 26 | 29 | 17 | 0 |
| COC(=O)Nc1nc2cc(Oc3ccc(NC(=O)Nc4cc(C(F)(F)F)ccc4F)cn3)ccc2[nH]1.Cl.Cl [GW681170] | 17 | 0 | 0 | 42 | 57 | 0 | 49 | 59 | 0 | 0 |
| Cc1ccc(S(=O)(=O)Nc2ccc(Nc3nccc(Nc4cccc5[nH]ncc45)n3)cc2)cc1 [GSK581271] | 24 | 0 | 0 | 4 | 8 | 0 | 0 | 9 | 45 | 0 |
| COc1ccc(CNC(=O)NC2CCN(c3ccnc(Nc4ccc(F)cc4)n3)CC2)cc1 [GSK1379788] | 10 | 0 | 0 | 8 | 16 | 0 | 2 | 16 | 0 | 0 |
| Oc1cc(Nc2ccnc3cc(I)ccc23)ccc1F [GW552771] | 19 | 0 | 0 | 0 | 0 | 0 | 8 | 0 | 18 | 0 |
| Cc1ccc(C)c(NC(=O)NC2CCN(c3ccnc(Nc4ccc(F)cc4)n3)C2)c1 (centres unmarked) [GSK1379720] | 2 | 0 | 0 | 19 | 4 | 0 | 0 | 0 | 9 | 0 |
| Cc1occc1-c1ncc(OC[C@@H](N)Cc2c[nH]c3ccccc23)cc1-c1ccc2[nH]nc(C)c2c1.O=C(O)C(F)(F)F [GSK682037] | 25 | 20 | 27 | 47 | 52 | 0 | 19 | 16 | 11 | 0 |
| CN(C)S(=O)(=O)c1cc(-c2ccc3nccc(-c4cccc(S(N)(=O)=O)c4)c3c2)cnc1N [GSK1669921] | 40 | 1 | 0 | 3 | 8 | 0 | 48 | 47 | 4 | 0 |
| COc1cccc(C2=C(Nc3ccc(Cl)c(C(=O)O)c3)C(=O)NC2=O)c1 [SB-390769] | 0 | 0 | 0 | 3 | 1 | 0 | 0 | 0 | 100 | 0 |
| Cl.c1ccc(-c2ccc3c(Nc4ccc5[nH]ccc5c4)ccnc3c2)nc1 [GW440138] | 0 | 0 | 0 | 7 | 18 | 0 | 3 | 12 | 0 | 0 |
| CCc1ccc(-c2ccc3c(c2)-c2c(cnn2C)S(=O)(=O)N3C)cc1 | 2 | 0 | 4 | 0 | 13 | 0 | 13 | 12 | 3 | 0 |
| Nc1n[nH]c2cnc(-c3ccccc3)cc12 [SB-642124] | 5 | 0 | 13 | 17 | 22 | 0 | 1 | 0 | 26 | 0 |
| COc1cccc(NC(=O)NC2CCN(c3ccnc(Nc4cc(OC)c(OC)c(OC)c4)n3)C2)c1 (centres unmarked) [GSK1379763] | 26 | 0 | 0 | 13 | 38 | 0 | 40 | 36 | 15 | 1 |

| Compound | %Inh (CAMK1) [%] | %Inh (CAMK2A) [%] | %Inh (CAMK2B) [%] | %Inh (CAMK2D) [%] | %Inh (CAMK2G) [%] | %Inh (CAMK4) [%] | %Inh (CAMKK1) [%] | %Inh (CAMKK2) [%] | %Inh (CASK) [%] | %Inh (CDC2L1) [%] |
| --- | --- | --- | --- | --- | --- | --- | --- | --- | --- | --- |
| COc1cc(Nc2nccc(N3CCC(NC(=O)Nc4cccc(C(C)=O)c4)C3)n2)cc(OC)c1OC (centres unmarked) [GSK1379753] | 42 | 0 | 0 | 0 | 0 | 0 | 0 | 4 | 0 | 0 |
| Nc1ncnc2c1nc(-c1ccccc1)n2-c1ccccc1 [SKF-97293] | 13 | 3 | 1 | 18 | 4 | 0 | 0 | 6 | 17 | 0 |
| Cc1ccc(C(=O)Nc2ccc(Nc3ccnc4cc(-c5nccs5)ccc34)cc2O)cc1.Cl [GW494702] | 13 | 0 | 0 | 0 | 14 | 0 | 3 | 6 | 4 | 0 |
| c1ccc(-c2cnc3nccnn23)cc1 [AH20685] | 0 | 0 | 0 | 0 | 0 | 0 | 1 | 0 | 4 | 0 |
| CC(=O)N1CCN(c2ccc(Nc3nccc(-c4sc(C(C)C)nc4-c4cccc(NS(=O)(=O)c5cccc(Cl)c5)c4)n3)cn2)CC1 [GSK1660437] | 34 | 0 | 0 | 0 | 0 | 0 | 0 | 0 | 0 | 0 |
| O=C(Nc1n[nH]c2cc(-c3ccoc3)ccc12)C1CC1 [SB-738481] | 0 | 8 | 0 | 14 | 25 | 0 | 2 | 18 | 0 | 0 |
| CCn1c(-c2nonc2N)nc2c(C#CC(C)(C)O)nc(OC[C@H](N)c3ccccc3)cc21 [GSK943949] | 0 | 0 | 0 | 0 | 0 | 0 | 0 | 0 | 25 | 0 |
| COc1cc(Nc2ncc3c(C)nc(-c4cc5ccccc5[nH]4)n3n2)cc(OC)c1OC [GW869516] | 19 | 1 | 8 | 6 | 1 | 0 | 13 | 9 | 0 | 5 |
| Cl.Cl.NCC(NCc1ccc(-c2ccnc3[nH]ccc23)s1)c1ccccc1 (centres unmarked) [GSK1321565] | 10 | 0 | 0 | 13 | 19 | 0 | 0 | 9 | 0 | 0 |
| CCCCc1nn2ncccc2c1-c1ccnc(Nc2ccc(N3CCN(C)CC3)cc2)n1 [GW684941] | 28 | 0 | 0 | 0 | 0 | 0 | 0 | 0 | 16 | 0 |
| O=C(Nc1n[nH]c2nc(-c3ccc(O)cc3)ccc12)C1CC1 [SB-710363] | 0 | 19 | 19 | 5 | 0 | 0 | 8 | 17 | 31 | 0 |
| CC(=O)Nc1nc2cnc(Nc3cc(NC(=O)c4cccc(C5(C#N)CC5)c4Cl)ccc3C)nc2s1 | 35 | 13 | 0 | 0 | 10 | 0 | 14 | 12 | 0 | 43 |
| C[C@@H]1CC[C@@H](C(=O)Nc2ccccc2)CN1c1cc(-c2ccc3c(N)n[nH]c3c2)nc(N)n1 [GSK2286062] | 28 | 0 | 0 | 17 | 18 | 0 | 0 | 7 | 5 | 7 |
| COc1ccc(Nc2nccc(N3CCC(NC(=O)Nc4cccc(OC)c4)C3)n2)cc1 (centres unmarked) [GSK1379742] | 0 | 0 | 0 | 2 | 9 | 4 | 5 | 4 | 13 | 0 |
| Cl.NC(=O)c1cccc(Nc2nccc(Nc3ccc(Oc4c(Cl)cccc4Cl)c(Cl)c3)n2)c1 [GW659009] | 14 | 0 | 0 | 0 | 0 | 0 | 0 | 0 | 50 | 0 |
| COCCOCCOc1cc2ncc3c4ccc(C#N)cc4[nH]c3c2cc1OC | 26 | 85 | 57 | 87 | 72 | 0 | 83 | 63 | 8 | 0 |
